From PubChem BioAssay (NCI) come the findings set out here.

Assay [1] is described as follows: NCI Yeast Anticancer Drug Screen. Data for the rad50 strain (AID 155).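 Also: 0% = growth of vehicle-only cultures of the same strain.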 As to conditions: S. cerevisiae rad50 strain growth inhibition; at 50.0 µM; stronger effect = higher value. The essentials:
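A DNA repair-deficient yeast mutant serves as the test organism; compound-induced growth inhibition is calculated against vehicle-treated cells.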

A short description of assay [2]: NCI Yeast Anticancer Drug Screen. Data for the mec2-1 strain (AID 157). To be noted: S. cerevisiae mec2-1 strain, at 50.0 µM, stronger effect = higher value. The essentials: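 Growth inhibition is read against vehicle-treated controls after compound exposure of the mec2-1 yeast strain, which is defective in DNA damage repair or cell cycle control.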
The nature of assay [3]: NCI Yeast Anticancer Drug Screen. Data for the sgs1 mgt1 strain (AID 161).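 Also: 0% = growth of cultures given vehicle only.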 As to conditions: S. cerevisiae sgs1 mgt1 strain, at 50.0 µM, stronger effect = higher value. The essentials: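 Yeast cells carrying a defined DNA-repair defect were exposed to test compounds. Growth inhibition was measured relative to vehicle-treated controls.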
The nature of assay [4]: NCI Yeast Anticancer Drug Screen. Data for the cln2 rad14 strain (AID 165).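 Also: 0% = growth equal to vehicle treated cultures.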 To be noted: S. cerevisiae cln2 rad14 strain, at 50.0 µM, stronger effect = higher value. The essentials:
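Growth inhibition, relative to vehicle-treated controls, is the read-out. The test organism is a yeast strain with defined genetic alterations, cln2 rad14.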

Assay [5] is described as follows: NCI Yeast Anticancer Drug Screen. Data for the bub3 strain (AID 167). To be noted: S. cerevisiae bub3 mutant strain, at 50.0 µM, stronger effect = higher value. The essentials: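 Inhibition values come from growth of compound-treated mutant yeast normalised to vehicle-treated controls.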
The nature of assay [6]: NCI Yeast Anticancer Drug Screen. Data for the mlh1 rad18 strain (AID 175). As to conditions: S. cerevisiae mlh1 rad18 strain growth inhibition; at 50.0 µM; stronger effect = higher value. The essentials: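 Cells of a genetically altered yeast strain, deficient in DNA damage repair, were treated with compound. Their growth was then compared with that of vehicle-treated cultures to give inhibition.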

About 79,000 compounds went through this panel and 15% of them were active in at least one assay; those are over-represented in the sample as a whole. Unmarked numbers belong to inactive results. Active and inactive are the calls of the source. Rule as the data show it: active = growth inhibition above about 70%; inactive = the rest. Where a SMILES comes first, the peptide text is derived from it.

As for `COc1cc(NCCNCC(C)(C)C)c2ncccc2c1`, the growth inhibition in assay [1] was 11.7%; in assay [2], 18.7%; in assay [3], 22.1%; in assay [4], 11.8%; in assay [5], 33.5%; in assay [6] it was 0.5%.
Regarding `N#C/C(=C\c1cccc(N)c1)c1ccccc1`, the growth inhibition in assay [1] is 45.4%; in assay [2], 57.9%; in assay [3] it was 73.7% (active); in assay [4] it was 30.1%; in assay [5], 88% (active); in assay [6], 80% (active).
Regarding `CCOc1ccccc1N(CCN(C)C)C(=O)C(c1ccccc1)c1ccccc1`, the growth inhibition is 20.9% in assay [1]; -18.7% in assay [2]; 1.05% in assay [3]; -7.7% in assay [4]; 25.6% in assay [5]; 31.8% in assay [6].
Consider `COC(=O)C1=C(C)N(NC(=O)Nc2ccccc2)C2(N)N(NC(=O)Nc3ccccc3)C(C)=C(C(=O)OC)C12C(=O)OC` (stereo not given), for which the growth inhibition in assay [1] was -8.9%; in assay [2], 5.1%; in assay [3] it was 3.55%; in assay [4], 2.2%; in assay [5] it was 15.2%; in assay [6], -2.8%.
On to `CCCCS(=O)(=O)Cc1ccccc1`, for which the growth inhibition in assay [1] is 1.75%; in assay [2], -0.55%; in assay [3], -1.25%; in assay [4], -14.1%; in assay [5], 0.3%; in assay [6] it was -17.4%.
For `O=C1C(OCc2ccccc2)=C(c2ccccc2)C(=O)N1c1ccccc1`, the growth inhibition in assay [1] is -1.75%; in assay [2], -13.2%; in assay [3], 2.2%; in assay [4] it was 24.8%; in assay [5], -11.6%; in assay [6], -9.75%.
Take `CCCc1oc(C)cc1CC`: the growth inhibition is 0.45% in assay [1]; -22.4% in assay [2]; 0.2% in assay [3]; -1.95% in assay [4]; -15.9% in assay [5]; -10.2% in assay [6].
For the molecule `CCc1c2c(cc3c1CC1(C3)Cc3cc4c(c(C(=O)OC)c3C1)CCCC4)CCCC2` (stereo not given), the growth inhibition in assay [1] was -18.8%; in assay [2], -16.4%; in assay [3] it was -20.8%; in assay [4] it was 9.65%; in assay [5] it was -14%; in assay [6], -25.9%.
As to `Cn1c(=O)c2c(nc(CCCCCCCCc3nc4c(c(=O)n(C)c(=O)n4C)n3C)n2C)n(C)c1=O`, the growth inhibition in assay [1] is -7.5%; in assay [2], 19.9%; in assay [3], -24.8%; in assay [4] it was -45%; in assay [5] it was -14.8%; in assay [6], -14.7%.
With `Ic1ccc(N=Cc2cccs2)cc1`, the growth inhibition is 5.1% in assay [1]; -1.85% in assay [2]; 21.6% in assay [3]; 6.8% in assay [4]; 10.8% in assay [5]; 21.8% in assay [6].
As for `CC(C)CC(NC(=O)C(Cc1ccccc1)NC(=O)CNC(=O)CN)C(=O)O` (stereo not given) (H-GGFL-OH; configuration not given here), the growth inhibition in assay [1] was -1.55%; in assay [2], -4.05%; in assay [3], -11.4%; in assay [4], -5.05%; in assay [5], -1.9%; in assay [6], -12.4%.
With `Cc1ccc2c(c1)CN(C)CO2`, the growth inhibition in assay [1] is -15%; in assay [2], 6.45%; in assay [3] it was 5.6%; in assay [4], -51.4%; in assay [5] it was -18.1%; in assay [6], -24.1%.
Turning to `O=c1cc(NCc2c(Cl)cccc2[N+](=O)[O-])[nH]c(=O)[nH]1`, the growth inhibition in assay [1] is -8.8%; in assay [2], 37.5%; in assay [3], 14.7%; in assay [4], -7.9%; in assay [5] it was 15%; in assay [6], -5.3%.
On to `S=C1N(c2ccccc2)CCN1c1ccccc1`, for which the growth inhibition in assay [1] was -15.2%; in assay [2] it was -14.9%; in assay [3], -21.9%; in assay [4], -17.2%; in assay [5], -18.9%; in assay [6] it was -2.65%.
Take `CNCC(O)(C(=O)O)C(=O)O`: the growth inhibition in assay [1] was -12.6%; in assay [2], -45.9%; in assay [3], -32.9%; in assay [4], 6.05%; in assay [5], -29.1%; in assay [6] it was -7.95%.
With `NC1(C(=O)O)CCCCC1`, the growth inhibition in assay [1] was -11.3%; in assay [2], -7.5%; in assay [3], -30.7%; in assay [4], -34.7%; in assay [5] it was -12.9%; in assay [6], -18.4%.
For `O=S1(=O)CC(N2CCOCC2)C2=C(O1)c1sc(-c3ccccc3)nc1CC2` (stereo not given), the growth inhibition in assay [1] is -16.8%; in assay [2], -7.45%; in assay [3], 14.8%; in assay [4], 14.3%; in assay [5], -4.55%; in assay [6] it was -3.95%.
With `CCOC(=O)OC1CCCCC1c1ccccc1` (stereo not given), the growth inhibition in assay [1] is 13.7%; in assay [2], -12.9%; in assay [3], -7.15%; in assay [4], -14.9%; in assay [5], -20.1%; in assay [6], -16.2%.
For `COC1CCCC2CC3=C(CCCC3)OC21` (stereo not given), the growth inhibition in assay [1] was -6.45%; in assay [2], 3.5%; in assay [3], 5.1%; in assay [4], -101%; in assay [5] it was -14%; in assay [6] it was -13.5%.
Regarding `N#CC(C#N)SCc1ccccc1`, the growth inhibition in assay [1] is 17.1%; in assay [2] it was 2.25%; in assay [3], -5.4%; in assay [4], 6.25%; in assay [5], 9.3%; in assay [6] it was 17.8%.
